# Hit rate of the full screen: of about 360,000 compounds, about 25,000 (6.9%) were called active. A call without a number means that no potency is given here. Not shown: some 9% with an inconclusive outcome. Many of the other results were omitted from the sample, so actives are more common in it than they were. Unmarked numbers belong to inactive results. Calls come from the whole dose curve; as a rule, active = well fitted inhibition curve with a large enough effect; inconclusive = small, poorly fitted or top-dose-only effect; inactive = flat fitted curve, though single readings scatter.
# Biological target: Luciferin 4-monooxygenase (Photinus pyralis) (UniProt P08659)
# Assay: qHTS profiling assay for firefly luciferase inhibitor/activator using purifed enzyme and Km concentrations of substrates (counterscreen for miR-21 project); note: nearly all actives have a fitted effect of over 55% in size
# Details: purified FLuc, luminescence inhibition; series mostly up to 57.5 µM
# How it was run: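 Biochemical qHTS of compounds, final roughly 60 µM downward over six points, against 10 nM purified firefly luciferase using Km concentrations of substrates (10 uM D-luciferin, 10 uM ATP) in Tris acetate pH 7.5 buffer; luminescence output.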
# Potency is the fitted concentration of half-maximal effect.
# Chain of Luciferin 4-monooxygenase (Photinus pyralis) (P08659 whole entry, looked up): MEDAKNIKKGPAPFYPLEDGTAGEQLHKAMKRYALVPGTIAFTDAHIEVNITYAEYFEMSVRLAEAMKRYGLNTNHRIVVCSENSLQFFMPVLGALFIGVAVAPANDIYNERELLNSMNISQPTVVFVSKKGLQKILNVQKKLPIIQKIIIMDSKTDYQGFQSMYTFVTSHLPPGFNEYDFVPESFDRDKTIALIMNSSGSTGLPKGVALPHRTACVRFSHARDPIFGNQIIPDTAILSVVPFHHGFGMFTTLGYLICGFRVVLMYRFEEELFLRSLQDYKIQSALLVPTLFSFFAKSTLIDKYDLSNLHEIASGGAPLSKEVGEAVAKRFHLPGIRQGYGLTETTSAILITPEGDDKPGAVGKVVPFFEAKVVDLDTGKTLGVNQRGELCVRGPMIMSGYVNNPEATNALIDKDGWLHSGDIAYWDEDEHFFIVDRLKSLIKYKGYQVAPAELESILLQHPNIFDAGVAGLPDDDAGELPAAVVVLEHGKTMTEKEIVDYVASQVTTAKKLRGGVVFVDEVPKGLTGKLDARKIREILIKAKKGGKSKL
SMILES,Potency,"activity change, negative = inhibition"
O=C(CSc1nnc(Nc2ccccc2)s1)Nc1cccnc1Cl,16.9 µM (active),
O=C(N/N=C/c1c[nH]c2ccccc12)c1cc2ccccc2o1,13.5 µM (active),
COc1ccc(NC(=O)C2CCN(c3ccc(Sc4ccc(C)cc4)nn3)CC2)c(OC)c1,inactive,
CCc1ccc(NC(=O)CN2C(=O)CCSc3ccc(S(=O)(=O)N4CCCC4)cc32)cc1,inactive,
Cc1onc(-c2ccccc2Cl)c1C(=O)OCc1nnc(-c2ccccc2)o1,inactive,
COc1ccc(NC(=O)CN(C)C(=O)c2n[nH]c3ccccc23)cc1,23.9 µM (active),
Cc1c(Cl)cccc1NC(=O)CCS(=O)(=O)c1ccc2c(c1)oc(=O)n2C,inactive,
CS(=O)(=O)Nc1ccccc1C(=O)OCC(=O)NC1CC1,inactive,
CCOC(=O)c1sc(NC(=O)CSc2ncccn2)c(C#N)c1C,inactive,
O=[N+]([O-])c1cc(S(=O)(=O)NCCc2ccccn2)ccc1Cl,inactive,
CCC[C@H]1CCCC/C=C\CCCC(=O)OCCN1C(=O)OC(C)(C)C,inactive,
O=C1C=C(NCCNc2c(F)c(F)c(CO)c(F)c2F)CCC1,inactive,
CCOc1ccc(CNC(=O)C2CCN(c3nnc(-n4cccc4CNc4ccc(C)cc4)s3)CC2)cc1OC,inactive,
COC(=O)c1scc(S(=O)(=O)C(C)(C)C)c1-n1cccc1,inactive,
COc1ccc(-c2nn3c(-c4ccc(OC)cc4)nnc3c3ccccc23)cc1,inactive,
COC(=O)CSc1nnc(NC(=O)CCc2ccccc2)s1,inactive,
Cc1cc(NC(=O)COc2ccccc2C#N)no1,12 µM (active),
Cc1cc(C)c2nc(NC(=O)C3CCCO3)sc2c1 (stereo not given),3.79 µM (active),
COc1ccc(Cl)cc1C(=O)NNC(=S)NC1CCCC1,inactive,
NC(=O)c1c(Nc2nc3c(F)cccc3s2)sc2c1CCCC2,inactive,
CCOC(=O)c1sc(NC(=O)c2ccncc2)nc1C,19 µM (active),
CCc1cccc(NC(=O)Cn2nc(CC)n3c(cc4cc(C)ccc43)c2=O)c1,inactive,

SMILES,Potency,"activity change, negative = inhibition"
Cc1c(Cl)cccc1NC(=O)N1CCN(C(=O)c2nsc3ccccc23)CC1,inactive,
COc1ccccc1NC(=O)CSc1oc(-c2ccco2)nc1S(=O)(=O)c1ccc(Br)cc1,inactive,
CCC(C)NC(=O)c1ccc(NC(=O)CC2SC(N3CCCCC3)=NC2=O)cc1 (stereo not given),inactive,
COc1cccc(NC(=O)N2CCCC2C(=O)NC2CCCCC2)c1 (stereo not given),inactive,
O=C(Cn1cnc2c(cnn2-c2ccccc2)c1=O)NCc1ccccc1,inactive,
O=C(O)c1ccc(NC(=O)c2cn(-c3ccccc3)nc2-c2ccc(Cl)cc2)cc1,6.75 µM (active),
COc1ccc2c(c1)c(=O)c(C(=O)c1ccccc1)cn2CC(=O)Nc1ccc2c(c1)OCCO2,inactive,
COc1cccc(OCc2cc(/C=N/NC(=O)c3nc(Cl)c(Cl)c(N)c3Cl)ccc2OC)c1,inactive,
O=C(c1ccc2c(c1)N(Cc1ccc(Cl)cc1)C(=O)c1ccccc1S2(=O)=O)N1CCCCC1,inactive,
Cc1nc(CNS(=O)(=O)c2cccnc2)cs1,inactive,
Cc1ccc(-c2cc(N)on2)cc1,16.9 µM (active),
O=C(Nc1ccc(S(=O)(=O)Nc2nccs2)cc1)c1cc(-c2ccncc2)nc2ccccc12,inactive,
COc1ccc(C)cc1Nc1nc(C)nc2c1oc1ccccc12,inactive,
CCN(CC)c1ccc(C(=O)c2cnc(/N=C/N(C)C)s2)cc1,16.9 µM (active),
CC(C)c1ccc(OCC(O)CN2CCN(c3ccccn3)CC2)cc1 (stereo not given),inactive,
O=C(O)c1cccc(N=NN2CCCCCC2)c1,6.75 µM (active),
O=[N+]([O-])c1cccc(C2=NCCS2)c1,inactive,
O=C(/C=C/c1ccco1)Nc1cccc(-c2nc3ccccc3[nH]2)c1,7.57 µM (active),
Cc1nnc(NC(=O)CSc2nc3c([nH]c4ccccc43)c(=O)n2-c2cccc(Cl)c2)s1,inactive,
NS(=O)(=O)c1cccc(NC(=O)COC(=O)/C=C/c2ccco2)c1,inactive,
O=C(N/N=C/c1ccc(OCC2COCCO2)cc1)c1ccc(Br)cc1 (stereo not given),inactive,
O=C(CCN1c2ccccc2Sc2ccccc21)Nc1ccccc1,inactive,

SMILES,Potency,"activity change, negative = inhibition"
CC(=O)c1ccc(N2CCN(C(=O)CCc3ccccc3)CC2)cc1,inactive,
Cc1ccnc(NC(=O)c2ccoc2C)c1,16.9 µM (active),
O=C(COC(=O)CNC(=O)C1CCCCC1)Nc1cccc(F)c1,inactive,
O=[N+]([O-])/C=C1\CCCCCN1,inactive,
COc1ccc(-c2nnn(Cc3nc(N)nc(N4CCCCC4)n3)n2)cc1,inactive,
CSc1ccc(/C=N\NC(=O)CC(=O)NC(C)C)cc1,inactive,
O=C1OC2(CCCCC2)CC2=C1C1O[C@](c3ccsc3)(Cc3ccccc31)O2,,-0.717% [at 11.5 µM]
O=C(NCc1ccccc1)C1CCN(S(=O)(=O)c2ccc3[nH]c(=O)ccc3c2)CC1,inactive,
CC(=O)Nc1ccc(NC(=O)CSc2ncnc3c2cnn3Cc2ccccc2)cc1,inactive,
COc1ccc(-c2cc(=O)c3c(O)cc(O[C@@H]4O[C@H](CO[C@@H]5O[C@@H](C)[C@H](O)[C@@H](O)[C@H]5O)[C@@H](O)[C@H](O)[C@H]4O)cc3o2)cc1O,inactive,
N#C/C(=C(/O)COC(=O)COc1ccc(Cl)cc1)c1nc2ccccc2[nH]1,inactive,
COCCNc1nnc(SCC(=O)NNC(=O)c2ccco2)s1,inactive,
Cc1ccccc1NC(=S)NC(=O)Cc1ccc(Cl)cc1,inactive,
Cc1ncc(CC(=O)n2cc(C(=O)c3cc(Cl)ccc3O)cn2)s1,inactive,
COC(=O)Cc1cc(=O)oc2c(C)c(O)ccc12,inactive,
Cn1c(=O)c2c(SCC(=O)N3CCc4ccccc43)nc(-c3ccc(Cl)cc3)nc2n(C)c1=O,inactive,
Cc1nn(C(=O)c2c(F)cccc2F)c(C)c1S(=O)(=O)N1CCOCC1,inactive,
CC(=O)N1c2ccc(S(=O)(=O)N3CCCCCC3)cc2CC1C(=O)NCc1ccccc1C (stereo not given),inactive,
COc1ccc(S(=O)(=O)NCC(c2ccc(N(C)C)cc2)N2CCc3ccccc32)cc1OC (stereo not given),inactive,
CCN1CCCC1CNC(=O)c1cc2cc(OC)c(OC)cc2[nH]1 (stereo not given),inactive,
CCOc1cccc(NC(=O)CC#N)c1,inactive,

# Reference: PubChem BioAssay AID588342 (National Center for Advancing Translational Sciences (NCATS), 2011)
